Here are results for 16 compounds from PubChem BioAssay (NCI).

Holding throughout (experiment): NCI-60 one-dose screen, 48 h (100 = growth as untreated, 0 = no growth, -100 = all killed)
One test concerns DU-145 prostate. Particulars: 10 µM unless noted.
The subject of a further test is K-562 leukemia. The following applies: 10 µM unless noted.
A further test has as its system MALME-3M melanoma. The following applies: 10 µM unless noted.
Another test concerns MDA-MB-231 breast. Particulars: 10 µM unless noted.
The test system of the next test is SF-268 CNS. The following applies: 10 µM unless noted.
For another test, the system named is SF-295 CNS. Particulars: 10 µM unless noted.
A further test deals with SF-539 CNS. Particulars: 10 µM unless noted.
The subject of the next test is M14 melanoma. Particulars: 10 µM unless noted.
A further test deals with RXF 393 renal. Particulars: 10 µM unless noted.
The test system of a further test is UACC-257 melanoma. Particulars: 10 µM.

The panel holds about 83,000 compounds, 20% with a hit somewhere; the sample as a whole holds those more often.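 Activity criterion: percent growth below 10, measured after cells in 96-well plates were exposed to a single compound concentration for 48 hours.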 Values without a mark were called inactive. Activity calls are given as the source filed them.

`CCCCCCCC/C=C\CCCCCCCCOc1ccccc1CCOP(=O)(O)OCC[N+](C)(C)C`: the growth with DU-145 prostate was 86.6%; in the test with K-562 leukemia it was 72.7%; with MALME-3M melanoma, 93%; with MDA-MB-231 breast, 73.9%; in the test with SF-268 CNS it was 44.9%; in the test with SF-295 CNS it was 69.2%. For the same compound, the figures for the growth in the test on SF-539 CNS and in the test with M14 melanoma were 84.8% and 84.4%, respectively.

Regarding `O=C1Nc2cc(Cl)ccc2Oc2cc(Oc3ccccc3)ccc21`, the growth was 71.5% with DU-145 prostate; 25.5% in the test on K-562 leukemia; 87.1% in the test on MALME-3M melanoma; 63.9% in the test on MDA-MB-231 breast; 63% in the test on SF-268 CNS; 49% in the test with SF-295 CNS. In addition, the growth was 64.7% in the test on SF-539 CNS and 41.1% in the test on M14 melanoma.

`c1ccn2nnnc2c1`: the growth was 103% in the test with DU-145 prostate; 97.5% in the test with K-562 leukemia; 98.5% in the test with MALME-3M melanoma; 110% in the test on RXF 393 renal; 101% in the test with SF-268 CNS; 101% with SF-295 CNS. In addition, the growth was 95.5% in the test with SF-539 CNS, 101% in the test with UACC-257 melanoma and -54.6% (active) with M14 melanoma.

Consider `CCN1C(=O)N(CC)C2Nn3c(s/c(=C4\C(=O)N(C5CCCC5)c5ccccc54)c3=O)=NC21` (stereo not drawn), for which the growth was 43.6% in the test with DU-145 prostate; 22% in the test with K-562 leukemia; 70.9% with MALME-3M melanoma; 58.1% with MDA-MB-231 breast; 59.5% with SF-268 CNS; 60.6% with SF-295 CNS. Further, the growth in the test with SF-539 CNS is 37%; with M14 melanoma it was 91.9%.

Consider `Cc1ccc(S(=O)(=O)OC2COCOC2C(OS(=O)(=O)c2ccc(C)cc2)C2OCOCC2OS(=O)(=O)c2ccc(C)cc2)cc1` (stereo not drawn), for which the growth in the test with DU-145 prostate was 111%; in the test with K-562 leukemia, 100%; in the test on MALME-3M melanoma it was 98.1%; with RXF 393 renal, 114%; with SF-268 CNS it was 106%; in the test on SF-295 CNS it was 104%. In addition, the growth in the test on SF-539 CNS was 98.9%; in the test with UACC-257 melanoma, 97.2%; in the test with M14 melanoma it was 112%.

For the compound `CCN1C(=O)/C(=c2\sc3n(c2=O)C2C(NN=3)N(CC)C(=S)N2CC)c2ccccc21` (stereo not drawn), the growth was 115% in the test on DU-145 prostate; 98% with K-562 leukemia; 93.2% with MALME-3M melanoma; 96.3% in the test on MDA-MB-231 breast; 90.2% in the test with SF-268 CNS; 100% in the test on SF-295 CNS. In addition, the growth in the test on SF-539 CNS was 96.3%; in the test on M14 melanoma, 96.2%.

For the compound `CCN1C(=O)N(CC)C2C1NN=c1s/c(=C\c3ccccn3)c(=O)n12` (stereo not drawn), the growth is 9.45% (active) with DU-145 prostate; 8.75% (active) with K-562 leukemia; 22.4% with MALME-3M melanoma; 45.5% in the test on MDA-MB-231 breast; 74.2% with SF-268 CNS; 3.21% (active) in the test with SF-295 CNS. Also, the values for the growth in the test with SF-539 CNS and in the test with M14 melanoma were -19.8% (active) and 13%, respectively.

As for `COc1cccc2cc(-c3cc4ccccc4[nH]3)/c(=N/C(=S)Nc3ccccc3)oc12`, the growth with DU-145 prostate was 74.4%; in the test on K-562 leukemia it was 84.4%; with MALME-3M melanoma, 78.9%; with MDA-MB-231 breast it was 61.6%; in the test with SF-268 CNS, 70.6%; with SF-295 CNS it was 87.1%. Further, the growth in the test with SF-539 CNS was 33%; in the test with M14 melanoma, 70.6%.

As to `OCc1c(-c2ccccc2)nc2sccn12`, the growth with DU-145 prostate is 109%; in the test with K-562 leukemia, 123%; in the test with MALME-3M melanoma, 109%; in the test on MDA-MB-231 breast, 109%; in the test with SF-268 CNS it was 102%; in the test with SF-295 CNS, 112%. Further, the figures for the growth in the test on SF-539 CNS and in the test with M14 melanoma were 73.7% and 102%, respectively.

In the case of `CC(C)(C)OC(=O)N1C/C(=C\c2cccs2)C(=O)/C(=C/c2cccs2)C1`, the growth in the test on DU-145 prostate is 107%; with K-562 leukemia, 75.8%; in the test on MALME-3M melanoma, 95.8%; with MDA-MB-231 breast, 101%; with SF-268 CNS, 91.8%; with SF-295 CNS, 98.9%. Besides, the growth is 99% with SF-539 CNS and 98.3% in the test with M14 melanoma.

Turning to `Cc1cc(C(=O)CSc2nc3ccccc3c(=O)[nH]2)c(C)n1C`, the growth is 102% with DU-145 prostate; 110% in the test with K-562 leukemia; 87.5% with MALME-3M melanoma; 90.4% in the test with MDA-MB-231 breast; 110% with SF-268 CNS; 81.9% in the test on SF-295 CNS. In addition, the growth in the test with SF-539 CNS is 90.2%; in the test on M14 melanoma, 112%.

As for `O=C1CCCCC=C1C[N+](=O)[O-]`, the growth in the test with DU-145 prostate was 106%; in the test with K-562 leukemia it was 27.8%; in the test on MALME-3M melanoma, 73.2%; in the test with MDA-MB-231 breast, 107%; with SF-268 CNS, 94.2%; with SF-295 CNS, 97.7%. In addition, the growth was 101% with SF-539 CNS and 91.3% in the test on M14 melanoma.

In the case of `CC(=O)OCC1OC(OCC2OC(OC(C)=O)C(OC(C)=O)C(OC(C)=O)C2OC(C)=O)C(OC(C)=O)C(OC(C)=O)C1OC(C)=O` (stereo not drawn), the growth is 110% with DU-145 prostate; 106% in the test on K-562 leukemia; 108% with MALME-3M melanoma; 71% in the test with RXF 393 renal; 105% in the test on SF-268 CNS; 99.3% with SF-295 CNS. In addition, the growth in the test on SF-539 CNS was 108%; in the test on UACC-257 melanoma, 95.8%; in the test with M14 melanoma it was 107%.

`CCOC(=O)c1ccccc1NC(c1ccccc1)c1ccc2cccnc2c1O` (stereo not drawn): the growth in the test on DU-145 prostate was 36.9%; with K-562 leukemia, 30.2%; with MALME-3M melanoma it was 54.4%; in the test with RXF 393 renal, 25%; in the test on SF-268 CNS, 28.6%; in the test with SF-295 CNS, 25.4%. Moreover, the growth in the test with SF-539 CNS was 11.8%; in the test on UACC-257 melanoma, 22.1%; in the test on M14 melanoma, 15.7%.

With `Clc1ccc(-c2nc(-c3ccco3)cn3ccnc23)cc1`, the growth in the test with DU-145 prostate is 67.3%; with K-562 leukemia it was 68.9%; in the test on MALME-3M melanoma, 77%; in the test on RXF 393 renal it was 41.6%; in the test on SF-268 CNS it was 64.3%; in the test on SF-295 CNS, 15.1%. In addition, the growth with SF-539 CNS was 62.2%; in the test with UACC-257 melanoma, 75.2%; in the test on M14 melanoma, 97.4%.

`CCCCNc1nnc(-c2cc(-c3cc4ccccc4o3)nn2-c2ccccc2)o1`: the growth with DU-145 prostate was 102%; with K-562 leukemia, 83%; in the test with MALME-3M melanoma, 93.1%; in the test with MDA-MB-231 breast, 91.4%; in the test with SF-268 CNS it was 93.9%; in the test on SF-295 CNS, 98.7%. Besides, the growth in the test with SF-539 CNS was 97.4%; in the test on M14 melanoma, 108%.
